# In PubChem BioAssay (NCI):
# The panel holds about 79,000 compounds, 15% with a hit somewhere; the sample as a whole holds those more often. A number with no mark means an inactive call. Activity calls are given as the source filed them. No stated cut-off is given here; in the data, active means growth inhibition above about 70%; inactive means the rest.
# Experiment: NCI Yeast Anticancer Drug Screen. Data for the mlh1 rad18 strain (AID 175)
# Conditions: S. cerevisiae mlh1 rad18 strain growth inhibition; at 50.0 µM; stronger effect = higher value
# Experimental: Growth inhibition of yeast strains with defined genetic alterations is measured as a screen for potential anti-cancer activity. Selected strains with alterations in DNA damage repair or cell cycle control were exposed to compounds and growth inhibition was measured relative to vehicle treated controls. The strain used in this assay is mlh1 rad18
row,Structure (SMILES),growth inhibition
1,CC(C)=CC1C(COCc2cc3c(cc2Br)OCO3)C1(C)C (stereo not given),-3.95%
2,O/N=C1\CCn2cccc21,-11.2%
3,CN(C)c1ccc2[nH]cc(C(=O)O)c(=O)c2c1,7.35%
4,O=[N+]([O-])c1cccc(Cc2nncc3ccccc23)c1,17.7%
5,CCCCNC(=O)CC(C)C(=O)O (stereo not given),6.1%
6,CCOCCOC(=O)C1CCCC1=O (stereo not given),-8.45%
7,CC(C)(CO)NCC(O)CS(=O)(=O)O (stereo not given),0.4%
8,CNC(=O)OCc1c(-c2ccccc2)c(-c2ccccc2)n(C)c1COC(=O)NC,87.8% (active)
9,CC(=O)Nc1ccc(S(=O)(=O)[N-]C2C(=O)c3ccccc3C(=O)C2[n+]2ccccc2)cc1 (stereo not given),-1.8%
10,C(=N\N1CCN(/N=C/c2ccc(OCc3ccccc3)cc2)CC1)/c1ccc(OCc2ccccc2)cc1,-16.8%
11,COc1ccc(N2C(=O)C3c4[nH]c5ccccc5c4C4CCCCCCCCCCC4C3C2=O)cc1 (stereo not given),-4.2%
12,CCCCCC(=O)Nc1ccccc1,-3.25%
13,C[C@]12CCC(=O)C=C1CC[C@@H]1[C@@H]2[C@@H](O)C[C@@]2(C)[C@H]1CC[C@]2(O)C(=O)CO,-35%
14,COc1cc(-c2cc(=O)c3c(O)c(OC)c(OC)c(OC)c3o2)ccc1O,14.9%
15,c1csc(-c2sc(-c3ccsc3)cc2Cc2ccsc2)c1,-23.3%
16,Cc1nn(C(=O)c2cccnc2)c(-c2ccccc2)c1N=Nc1ccc(C(=O)O)cc1,18.8%
17,CCCCCCCSC#N,29.6%
18,Cc1cccc(Nc2nc(NNC(=O)Cc3ccccc3)nc(NNC(=O)c3ccncc3)n2)c1,18.8%
19,COc1cc(/C=C2\CCC(CN(C)C)C2=O)ccc1OC(=O)c1ccccc1 (stereo not given),89.7% (active)
20,CCCc1cccc[n+]1CC(=O)c1ccccc1,-1.65%

row,Structure (SMILES),growth inhibition
1,CC[N+](C)(CC)CCOC(=O)C(c1ccccc1)C(O)C1CCCCC1 (stereo not given),8.75%
2,O=c1oc2ccc3ccccc3c2c(-c2ccc(O)cc2)c1-c1ccccc1,98.7% (active)
3,COc1ccccc1/C=C/C(=O)N1CCC2(CC1)C(=O)N(C)CN2c1ccccc1,-2.4%
4,CCOc1ccccc1C=Nc1cc(C(C)C)c(O)cc1C,-12.3%
5,O=C(O)c1c(O)ccc(O)c1C(=O)O,-11.2%
6,NNC(=O)CC(N)C(=O)O (stereo not given),2%
7,CC(C)(C)N/N=C(\C(=O)Nc1cccc(Cl)c1)C1C(=O)Nc2ccccc2S1=O (stereo not given),8.75%
8,CC1CNC(=O)C(=O)N1 (stereo not given),-8.05%
9,O=C(NCCN1CCCC1)Nc1ccccc1Cl,0.15%
10,CCCCCCCCCCCCOc1ccc(C(C)(C)C)cc1,-11.7%
11,CC1=CC(=O)C(=CN2C(=O)/C(=C\c3cccnc3)NC2=S)C(=O)O1,-21.9%
12,Cc1ccc(S(=O)(=O)Oc2cccc(Br)c2)cc1,7.55%
13,CCOC(=O)O/C(C)=C\c1ccccc1Cl,5.7%
14,CC(=O)OC1C(C2COCO2)OCOC1C1COCO1 (stereo not given),-18%
15,CCCC(=O)/C=C\c1ccccc1,-10.7%
16,COc1cc(NC(=O)Nc2cccc(C(C)=O)c2)c(OC)cc1Cl,-9.15%
17,Nc1cc2c(cc1Br)-c1c(C(=O)O)cccc1C2=O,-13.1%
18,O=[N+]([O-])c1ccc(S(=O)(=O)N/N=C/c2cccc3ccccc23)cc1,19.8%
19,N.N.N.N.N.O=C([O-])c1nn[n-]n1.[Cl-].[Co+3],-7.5%
20,CCc1cc(CCC(=O)Nc2ccccc2[N+](=O)[O-])[nH]c(=S)n1,-11.2%
